Experimental data taken from publication PMC5540273 (PLoS ONE, 2017).
Several values for one entry are separate records, joined by “and”; a condition that tells them apart may be missing. Equal values may be shown once. Read-outs that look alike come from different tables or passages of the source.

Key:
CSNK1A1L = settings: concentration: 1 μM, replicates: in singlicate, n = 1
CSNK1A1 = settings: concentration: 1 μM, replicates: in singlicate, n = 1
CSNK1D = settings: concentration: 1 μM, replicates: in singlicate, n = 1
CSNK1E = settings: concentration: 1 μM, replicates: in singlicate; n = 1
CSNK1G1 = settings: concentration: 1 μM, replicates: in singlicate, n = 1
CSNK1G2 = settings: concentration: 1 μM, replicates: in singlicate, n = 1
CSNK1G3 = settings: concentration: 1 μM, replicates: in singlicate, n = 1
CSNK2A1 = settings: concentration: 1 μM, replicates: in singlicate; n = 1
CSNK2A2 = settings: concentration: 1 μM, replicates: in singlicate, n = 1
CTK = system: T1, CTK; settings: concentration: 1 μM, replicates: in singlicate; n = 1
T1 construct: gene MATK

DAPK1 = settings: concentration: 1 μM, replicates: in singlicate, n = 1
DAPK2 = settings: concentration: 1 μM, replicates: in singlicate, n = 1
DAPK3 = settings: concentration: 1 μM, replicates: in singlicate, n = 1
DCAMKL1 = system: T2, DCAMKL1; settings: concentration: 1 μM, replicates: in singlicate, n = 1
T2 construct: gene DCLK1

DCAMKL2 = system: T3, DCAMKL2; settings: concentration: 1 μM, replicates: in singlicate; n = 1
T3 construct: gene DCLK2

DCAMKL3 = system: T4, DCAMKL3; settings: concentration: 1 μM, replicates: in singlicate, n = 1
T4 construct: gene DCLK3

DDR1 = settings: concentration: 1 μM, replicates: in singlicate, n = 1
DDR2 = settings: concentration: 1 μM, replicates: in singlicate, n = 1
DLK = system: T5, DLK; settings: concentration: 1 μM, replicates: in singlicate, n = 1
T5 construct: gene MAP3K12

DMPK2 = system: T6, DMPK2; settings: concentration: 1 μM, replicates: in singlicate, n = 1
T6 construct: gene CDC42BPG
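Note: KINOMEscan kinase panel screen.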

SMILES: [2H]C([2H])(c1cccc(C(F)(F)F)c1C)n1ccn2c(=O)nc(N3CCOCC3)cc12 [GSK2336394]
- %Inh (CSNK1A1L): 16%
- %Inh (CSNK1A1): 0%
- %Inh (CSNK1D): 19%
- %Inh (CSNK1E): 12%
- %Inh (CSNK1G1): 9%
- %Inh (CSNK1G2): 0%
- %Inh (CSNK1G3): 19%
- %Inh (CSNK2A1): 0%
- %Inh (CSNK2A2): 0%
- %Inh (CTK): 0%
- %Inh (DAPK1): 26%
- %Inh (DAPK2): 0%
- %Inh (DAPK3): 6%
- %Inh (DCAMKL1): 8%
- %Inh (DCAMKL2): 18%
- %Inh (DCAMKL3): 21%
- %Inh (DDR1): 0%
- %Inh (DDR2): 0%
- %Inh (DLK): 10%
- %Inh (DMPK2): 0%

SMILES: O=C(NCCNc1ccnc(Nc2ccc(F)cc2)n1)c1cc2ccccc2s1 [GSK1379874]
- %Inh (CSNK1A1L): 9%
- %Inh (CSNK1A1): 0%
- %Inh (CSNK1D): 0%
- %Inh (CSNK1E): 37%
- %Inh (CSNK1G1): 0%
- %Inh (CSNK1G2): 0%
- %Inh (CSNK1G3): 21%
- %Inh (CSNK2A1): 7%
- %Inh (CSNK2A2): 19%
- %Inh (CTK): 52%
- %Inh (DAPK1): 0%
- %Inh (DAPK2): 0%
- %Inh (DAPK3): 0%
- %Inh (DCAMKL1): 0%
- %Inh (DCAMKL2): 0%
- %Inh (DCAMKL3): 0%
- %Inh (DDR1): 0%
- %Inh (DDR2): 1%
- %Inh (DLK): 33%
- %Inh (DMPK2): 0%

SMILES: O=c1cc(N2CCOCC2)nc2n(Cc3cccc(F)c3)ccn12 [GSK2297430]
- %Inh (CSNK1A1L): 18%
- %Inh (CSNK1A1): 20%
- %Inh (CSNK1D): 15%
- %Inh (CSNK1E): 35%
- %Inh (CSNK1G1): 9%
- %Inh (CSNK1G2): 1%
- %Inh (CSNK1G3): 13%
- %Inh (CSNK2A1): 0%
- %Inh (CSNK2A2): 0%
- %Inh (CTK): 0%
- %Inh (DAPK1): 0%
- %Inh (DAPK2): 0%
- %Inh (DAPK3): 0%
- %Inh (DCAMKL1): 0%
- %Inh (DCAMKL2): 0%
- %Inh (DCAMKL3): 2%
- %Inh (DDR1): 0%
- %Inh (DDR2): 1%
- %Inh (DLK): 23%
- %Inh (DMPK2): 4%

SMILES: CC(C)(CN)c1nc(-c2ccc(Cl)c(O)c2)c(-c2ccncc2)[nH]1.O=C(O)C(F)(F)F [SB-477794]
- %Inh (CSNK1A1L; 1 µM): 85% and 81%
- %Inh (CSNK1A1; 1 µM): 96.3% and 93.8%
- %Inh (CSNK1D; 1 µM): 97% and 96.6%
- %Inh (CSNK1E): 99.6%
- %Inh (CSNK1G1; 1 µM): 0% and 5%
- %Inh (CSNK1G2; 1 µM): 0% and 7%
- %Inh (CSNK1G3; 1 µM): 22% and 14%
- %Inh (CSNK2A1): 0%
- %Inh (CSNK2A2; 1 µM): 11% and 0%
- %Inh (CTK): 0%
- %Inh (DAPK1; 1 µM): 11% and 19%
- %Inh (DAPK2; 1 µM): 0% and 5%
- %Inh (DAPK3; 1 µM): 33% and 17%
- %Inh (DCAMKL1; 1 µM): 7% and 3%
- %Inh (DCAMKL2): 0%
- %Inh (DCAMKL3; 1 µM): 29% and 36%
- %Inh (DDR1; 1 µM): 94.5% and 90.8%
- %Inh (DDR2; 1 µM): 80% and 78%
- %Inh (DLK; 1 µM): 37% and 42%
- %Inh (DMPK2; 1 µM): 90.8% and 88%
